Most compounds without a hit are left out; they make up all but 0.86% or so of the library.
CDC25B-CDK2 inh: human CDC25B-CDK2/CyclinA binding inhibition; z-score (concentration not given with the values); HTRF CDC25B-CDK2/CyclinA binding, anti-His/anti-Flag; stronger effect = higher value; P30305+P24941; hit rate 0.72% among 94,000; in the data active means z-score above about 3.2
TAR Tat displ: HIV-1 TAR-Tat binding disruption; AID 1259389; HIV-1 TAR RNA, Tat peptide displacement FRET; stronger effect = higher value; hit rate 0.6% among 100,000; z-score (test concentration not listed); active means z-score of 3 or more in at least 2 runs
Hits are given with their value; n = inactive; x = no result given.

SMILES	CDC25B-CDK2 inh	TAR Tat displ
Cc1cc(NC(=O)CN(C)S(=O)(=O)c2cc3c(cc2C)NC(=O)C(C)O3)no1 (stereo not drawn)	x	n
Nc1ccc(-c2nc3ccccc3s2)c(Cl)c1	n	n
CCn1c(=O)n(CC)c2cc(N3CCCCC3)c(NS(=O)(=O)c3cc(C)c(C)cc3C)cc21	x	n
Cc1ccc(CN(C(=O)c2cc(-c3ccc(C)c(C)c3)on2)C2CCS(=O)(=O)C2)cc1 (stereo not drawn)	n	n
Cc1nn(-c2nc3ccccc3[nH]2)c2c1C(c1cc(F)cc(F)c1)CC(=O)N2 (stereo not drawn)	x	n
Cc1cc2c(cc1S(=O)(=O)NC(C)(C)C)OCCN2C	x	n
COc1cccc(C2CC(=O)N3CN(Cc4ccco4)CSC3=C2C#N)c1OC (stereo not drawn)	3.4	n
COc1ccc(Cl)cc1NC(=O)C1=Cc2sc3c(c2CS1)CCCC3	x	n
O=C(O)c1cc(-c2cn[nH]c2-c2ccccc2)nc2ccc3ccccc3c12	22	x
CCOCCCNc1cc(N2CCOCC2)c2noc3c2c1C(=O)c1ccccc1-3	n	6.8
CNC(=O)c1c(NC(=O)c2cccc(F)c2)sc2c1CCC2	x	n
C=CC1=C(C(=O)O)N2C(=O)[C@@H](NC(=O)C(=NO)c3csc(N)n3)[C@H]2SC1	x	33
COCCCNC(=O)c1sc2nc3n(c(=O)c2c1C)CCCC3	x	n
Oc1ccc(/C=C/c2ccc(/C=C/c3ccc(O)cc3)c(Br)c2)cc1	n	x
CCOc1cc(C2CC(=O)N3CN(c4ccc(Br)cc4)CSC3=C2C#N)ccc1O (stereo not drawn)	n	27
CCc1cc(C)cc(OCCOc2cccc(/C=N/n3cnnc3)c2)c1	n	x
CCN1CCN(c2cc(NC(C)C)c3c4c(onc24)-c2ccccc2C3=O)CC1	n	5.7
CN(C)c1cccc2c1c(NC(=O)c1cc(Cl)sc1Cl)nn2C	13	x
O=C(NCC1CCCO1)c1ccc(-n2ccc3ccccc32)s1 (stereo not drawn)	x	n
COCCNC(=O)c1cc2c(=O)n3cccc(C)c3nc2s1	n	x
COc1ccc(Cn2cc3c(-c4ccccc4)nnc-3c3cc4c(cc32)OCCO4)cc1	7.36	n
CCn1c[n+](CC(O)COc2ccccc2)c2cc(C)c(C)cc21 (stereo not drawn)	16	n
Cc1ccc(N2C(=O)c3cccnc3C2O)cc1 (stereo not drawn)	n	n
CC(C)Cn1cc(NC(=O)Nc2ccc(Br)cc2F)c2ccccc2c1=O	14.5	n
CCOC(=O)c1ccc(-n2c(C)cc(/C=c3\sc4nc5ccccc5n4c3=O)c2C)cc1	n	x
SMILES	CDC25B-CDK2 inh	TAR Tat displ
c1ccc(CNc2cc(-c3ccccc3)nc3nncn23)cc1	4.61	n
O=C1CSc2ccc(S(=O)(=O)NCc3ccco3)cc2N1	x	n
CCOC(=O)CSc1nnc(-c2ccccc2)c(=O)[nH]1	n	n
CC1CCN(c2cc(NCCCC(=O)O)c3c4c(onc24)-c2ccccc2C3=O)CC1	n	n
Cc1c(C(=O)O)sc2ncnc(NCCC(C)C)c12	x	10.1
CC(C)NC(=O)c1nc(-n2cnnc2)ccc1Br	x	n
CCOC(=O)N1CCN(c2cc(NCCCC(=O)O)c3c4c(onc24)-c2ccccc2C3=O)CC1	n	n
Cc1nc(-c2ccc(S(=O)(=O)N3CCCC3)cc2)co1	x	n
Cc1ccccc1Cn1c(=S)[nH]c2ccccc21	n	x
O=C(O)CSc1cccc2cccc(C(=O)O)c12	n	n
Oc1ccc(Cl)cc1Cc1cc(Cl)ccc1O	x	n
CN1CCN(c2cc(N3CCCCC3)c3c4c(onc24)-c2ccccc2C3=O)CC1	5.56	n
O=C(Nc1nccs1)c1ccc(-c2noc(C3CCCC3)n2)cc1	x	n
CSc1cccc(NC(=O)C2CC3CSCN3C23C(=O)N(C)c2ccccc23)c1 (stereo not drawn)	x	n
Brc1ccc(-c2noc(-c3cc(C4CC4)[nH]n3)n2)cc1	x	n
Clc1cccc(-n2ncc3c(NCc4ccccc4)ncnc32)c1	x	n
CNCCCCc1cnc(C)c2[nH]c3ccccc3c12	x	5.02
O=S1(=O)C[C@H](NCc2ccccc2)[C@@H](S(=O)(=O)c2ccccc2)C1	n	n
CCOCCOC(=O)C1=C(C)NC2=C(C(=O)CC(c3cccs3)C2)C1c1ccc(O)c(OC)c1 (stereo not drawn)	n	n
O=C1CSC(c2cccc(NS(=O)(=O)c3ccc(Cl)cc3)c2)N1 (stereo not drawn)	x	n
Cn1c(=O)c2c(SCc3cccnc3)nc(-c3ccco3)nc2n(C)c1=O	n	x
COc1cccc(C2CC(=O)N3CN(c4ccc(OC)c(OC)c4)CSC3=C2C#N)c1 (stereo not drawn)	7.5	n
COc1cc2c(cc1OC)CC(C)(C)N(Cc1ccccc1)C2	n	x
COc1cc(C2OC(c3cc(C4CC4)nc4ccccc34)=NN2C(C)=O)ccc1OC(C)=O (stereo not drawn)	x	n
COc1ccc(OC)c(CCNc2nc(-c3ccccc3)no2)c1	x	n

Bioassay records from PubChem BioAssay.
